From PubChem BioAssay (NCATS)
Calls of active or inactive are those of the source. Where a call stands in place of a potency, no number is given. Calls come from the whole dose curve; as a rule, active = well fitted inhibition curve with a large enough effect; inconclusive = small, poorly fitted or top-dose-only effect; inactive = flat fitted curve, though single readings scatter.

target: Luciferin 4-monooxygenase (Photinus pyralis) (UniProt P08659); assay: Primary firefly luciferase (FLuc) qHTS assay for identification of artifact compounds. (AID 1845220); conditions: purified firefly luciferase, luminescence, 5 min; series mostly up to 54.1 µM; note: nearly all actives have a fitted effect of over 60% in size
Text: PI: Alexander Tropsha Ph.D.
UNC Eshelman School of Pharmacy
University of North Carolina, Chapel Hill, North Carolina
Hits from high-throughput screening (HTS) of chemical libraries are often false positives due to their interference with the assay detection technology. In response to this problem, we generated the largest publicly available library of chemical liabilities and developed a free webtool to predict HTS artifacts, both of which are described herein. More specifically, we generated, curated, and integrated HTS datasets for thiol reactivity, redox activity, and luciferase (firefly and nano) activity. Using these curated datasets, we developed and validated several Quantitative Structure-Interference Relationship (QSIR) models to predict nuisance behavior. […] These models were employed for virtual profiling of the National Center for Advancing Translational Science's (NCATS) in-house library, and 256 compounds for each assay were selected for the experimental validation of nuisance behavior. The BA for these external predictions ranged from 58 to 78% for compounds within the applicability domains of the models. […] The models developed in this study, along with aggregation models previously developed by our group (SCAM Detective) were implemented in "Liability Predictor," an online tool which may be used as part of chemical library design or for triaging HTS hits. Both the models and the curated datasets are publicly available at https://liability.mml.unc.edu/.
SEQUENCE No. (e.g., 1, 2, 3, etc.); […] (e.g., Cells, Incubation, Reagent, etc.); VALUE; DESCRIPTION.
1; Reagent; 3 uL; Luciferase substrate mixture.
2; Compounds and control; 16 nL; Kalypsis pin tool (Wako USA) equipped with a 1536-well pin head.
4; Reagent; 1 uL; Luciferase enzyme.
6; Detection; Luminescence, ViewLux microplate reader.
NOTES (numbers refer to Sequence numbers above)
1. 3 uL of luciferase substrate mixture containing D-luciferin and ATP (final concentrations of 10 uM and 10 uM, respectively) in assay buffer (10 mM Mg-acetate, 0.01% Tween-20, 0.05% bovine serum albumin, 50 mM Tris acetate, pH 7.6) was dispensed into all wells of a 1536-well assay plate (solid-bottom white plate; Greiner Bio One, Monroe, NC).
2. A Wako Pin-tool (Wako Automation, Richmond, VA) was used to transfer 16 nL of compounds (consisting of 7-plates in qHTS format, final concentration range 18.3 nM to 114 uM) or control PTC124 (final concentration range 1.22 nM to 40 uM).
3. 15 min. incubation at room temperature protected from light.
4. 1 uL of luciferase enzyme (final concentration 10 nM, Photinus pyralis luciferase) or buffer was dispensed for a final assay volume of 4 uL.
5. Plates were centrifuged (121xg, 15 seconds) and incubated for 5 minutes.
6. Samples were read for luminescence on a ViewLux CCD imager (PerkinElmer). Data were normalized to no-enzyme (0% activity) and no-inhibitor (DMSO; 100%) controls and the resulting percent inhibition data were fitted to a 4-parameter Hill equation using NCATS in-house software.
Potency is the fitted concentration of half-maximal effect.

Row | SMILES | Potency | activity change, negative = inhibition
1 | OCCCNc1cc(-c2ccnc(Nc3cccc(Cl)c3)n2)ccn1 | inactive | –
2 | NC(=O)c1c(OCc2c(F)cc(Br)cc2F)nsc1NC(=O)NCCCCN1CCCC1 | inactive | –
3 | COc1ccc(-n2nc(C(N)=O)c3c2C(=O)N(c2ccc(N4CCCCC4=O)cc2)CC3)cc1 | inactive | –
4 | Cc1cnc(Nc2ccc(F)cc2Cl)nc1-c1c[nH]c(C(=O)N[C@H](CO)c2cccc(Cl)c2)c1 | inactive | –
5 | COc1ccc(-c2cc3c(C)nc(N)nc3n(C3CCC(OCCO)CC3)c2=O)cn1 (stereo not given) | inactive | –
6 | CCOc1ccccc1OCCNC(C)Cc1ccc(OC)c(S(N)(=O)=O)c1 (stereo not given) | inactive | –
7 | Cc1cc(Nc2nc(N[C@@H](C)c3ccc(F)cc3)c(C#N)cc2F)n[nH]1 | inactive | –
8 | N#Cc1c(O)c2c(-c3ccc(-c4ccccc4O)cc3)csc2[nH]c1=O | inactive | –
9 | Cc1c(NC(=O)OC[C@@H]2COCCN2)cn2ncnc(Nc3ccc4c(cnn4Cc4cccc(F)c4)c3)c12 | inactive | –
10 | CC1COC2(CCN(c3nc(=O)c4cc(C(F)(F)F)cc([N+](=O)[O-])c4s3)CC2)O1 (stereo not given) | inactive | –
11 | C[C@@H]1COC(Nc2ccc3ncnc(Nc4ccc(OCc5nccs5)c(Cl)c4)c3c2)=N1 | 19 µM (active) | –
12 | CNC(=O)c1ccc(-c2cnc3ncc(Cc4ccc5ncccc5c4)n3n2)cc1F | inactive | –
13 | CC1(C)CCC(c2ccc(Cl)cc2)=C(CN2CCN(c3ccc(C(=O)NS(=O)(=O)c4ccc(N[C@H](CCN5CCOCC5)CSc5ccccc5)c(S(=O)(=O)C(F)(F)F)c4)cc3)CC2)C1 | inactive | –
14 | Cc1cc(CN2CCN(c3c(Br)cnc4nc(-c5ccc(N6CCN(C)CC6)cc5)[nH]c34)CC2)no1 | inactive | –
15 | Cc1cc(Nc2cc(N3CCN(C)CC3)nc(Sc3ccc(NC(=O)C4CC4)cc3)n2)n[nH]1 | inactive | –
16 | C#Cc1cccc(Nc2ncnc3cc(OC)c(OCCCCCCC(=O)NO)cc23)c1 | inactive | –
17 | COC(=O)c1ccc2c(C(=Nc3ccc(N(C)C(=O)CN4CCN(C)CC4)cc3)c3ccccc3)c(O)[nH]c2c1 | inactive | –
18 | COc1cc2c(Oc3ccc(NC(=O)C4(C(=O)Nc5ccc(F)cc5)CC4)cc3F)ccnc2cc1OCCCN1CCOCC1 | inactive | –
19 | COCCOc1ccc2c(c1)ncn2-c1ccc2cccc(N3CCC(N)CC3)c2n1 | inactive | –
20 | O=C(Cc1ccc(-c2ccc(OCCN3CCOCC3)cc2)cn1)NCc1ccccc1 | inactive | –

Row | SMILES | Potency | activity change, negative = inhibition
21 | COc1cccc(Nc2c(C(N)=O)cnc3c(C)cc(S(=O)(=O)c4cccc(C(=O)N(C)C)c4)cc23)c1 | inactive | –
22 | C[C@]1(CO)CN(c2cc(C(=O)Nc3ccc4c(c3)-c3c(c(C(N)=O)nn3-c3ccc(F)cc3)CC4)c(Cl)cn2)C[C@@]1(C)CO | inactive | –
23 | c1ccc2c(CCNc3ccc(Nc4ccncc4)cc3)c[nH]c2c1 | inactive | –
24 | OCc1ccc(-c2ccc(-c3ccc(CO)s3)o2)s1 | 1.31 µM (active) | –
25 | CC(O)C1C(=O)N2C(C(=O)O)=C(SC3CNC(C(=O)N(C)C)C3)C(C)C12 (stereo not given) | inactive | –
26 | Cc1ccc(CN2CCNCC2)cc1NC(=O)CNc1ccc(F)c(F)c1 | inactive | –
27 | NC(=O)c1cccc2cn(-c3ccc([C@@H]4CCCNC4)cc3)nc12 | inactive | –
28 | CCCNC(=O)Nc1ccc(Oc2ncnc3cc(OC)c(OC)cc23)cc1Cl | inactive | –
29 | O=C(c1cncc(Br)c1)N1CCC(N2CCCC2)CC1 | inactive | –
30 | CCn1cc(-c2ccnc3[nH]c(-c4cccc(CN(C)C)c4)cc23)c(-c2ccc(NC(=O)N(C)C)cc2)n1 | inactive | –
31 | Clc1cccc(-c2nnnn2Cc2cccnc2)c1Cl | inactive | –
32 | CCNC(=O)Nc1ccc2ncc(Nc3ccc(C)cc3)nc2n1 | inactive | –
33 | Cc1cc(Nc2cc(CN3CCOCC3)c3nc(C)c(Cc4ccc(Cl)cc4F)n3n2)n[nH]1 | inactive | –
34 | CC(=O)Nc1sc2c(c1-c1nc3ccccc3s1)CNC2 | inactive | –
35 | CNC(=O)c1c(F)cccc1Nc1nc(Nc2cc3c(cc2OC)CCN3C(=O)CN(C)C)nc2[nH]ccc12 | inactive | –
36 | CC(C)c1noc(N2CCC(COc3ccc(-c4ccc(S(C)(=O)=O)cc4)nc3)CC2)n1 | inactive | –
37 | CC(C)c1cc(C(=O)N2Cc3ccc(CN4CCN(C)CC4)cc3C2)c(O)cc1O | inactive | –
38 | COc1c(OCCCN2CCOCC2)ccc2c3n(c(=NC(=O)c4cnc(N)nc4)nc12)CCN3 | – | -4.27% [at 11.6 µM] (inactive)
39 | COc1ccc2c(OCc3nnc4ccc(-c5ccccc5)nn34)ccnc2c1 | inactive | –
40 | Clc1ccc2ncc(-c3cccc(NC4CNC4)n3)n2c1 | inactive | –
